From PubChem BioAssay (NCATS)
Records with an inconclusive call do not appear. The source made the active and inactive calls. Unless noted, the call rests on the fitted dose curve; in most records, active means well fitted curve in the direction sought with a large enough effect; inconclusive means small, poorly fitted or top-dose-only effect, or another doubt; inactive means no such curve, though single readings can be large; an effect the other way counts as inactive or inconclusive.

How the values were obtained:
[1] = AP1 Signaling Pathway (AID 357; active means well fitted curve in either direction with a large enough effect, not every such curve was filed as active;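 further: ME-180 reporter cells stimulated with EGF at its EC50 level; on the % scale 0 is the no-effect control and ±100 the full control effect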); details: ME-180 AP-1-bla reporter, EGF-induced, beta-lactamase ratio, 5 h; at 38 µM (top of the series)
Outline: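 First, ME-180 AP-1-bla cells were cultured overnight at 37 °C in low-serum Opti-MEM. Next, titrated compounds with EC50 EGF were incubated 5 hours. Finally, CCF4 was added for 2.5 hours and the 460/530 nm ratio recorded.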

[2] = biological target: Cytochrome P450 1A2 (Homo sapiens) (UniProt P05177); test: p450-cyp1a2 (AID 410; calls by dose curve; further: potency means the concentration at half of the fitted maximal effect)
Outline: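 Luminescent demethylation readout: Luciferin-ME (100uM, equal to Km) turned over by 20nM CYP1A2 for 60 min at room temperature after NADPH regeneration addition, following 10 min compound preincubation. Normalization used 57 uM furafylline as full inhibition.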

[3] = Stat Signaling Pathway (AID 446; active means well fitted curve in either direction with a large enough effect, not every such curve was filed as active;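 further: ME-180 cervical cancer cells given 40 pM IL-6 alongside compound; SIE-controlled beta-lactamase reporter measured as 460/530 nm FRET emission ratio; on the % scale 0 is the no-effect control and ±100 the full control effect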); details: ME-180 (cervical carcinoma) SIE beta-lactamase reporter, IL-6 stimulated, 5 h; at 38 µM (top of the series)
Outline: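 Emission at 460 and 530 nm (excitation 405 nm) reports SIE-controlled beta-lactamase in ME-180 cells. Cells received compound with 40 pM IL-6 for 5 hrs at 37 C; data scaled between 300 pM IL-6 and 125 nM JAK-inhibitor controls.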

[4] = biological target: Glucocorticoid receptor (Homo sapiens) (UniProt P04150); test: GR-GFP Redistribution (AID 450;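 active means compounds whose dose series gives a full or clear partial fitted curve of increased nuclear translocation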; further: potency means the concentration at half of the fitted maximal effect); details: U2OS GR-GFP nuclear translocation, laser cytometry, 2 h
Sequence of Glucocorticoid receptor (Homo sapiens) (P04150 whole entry, looked up, the tested form may be a part): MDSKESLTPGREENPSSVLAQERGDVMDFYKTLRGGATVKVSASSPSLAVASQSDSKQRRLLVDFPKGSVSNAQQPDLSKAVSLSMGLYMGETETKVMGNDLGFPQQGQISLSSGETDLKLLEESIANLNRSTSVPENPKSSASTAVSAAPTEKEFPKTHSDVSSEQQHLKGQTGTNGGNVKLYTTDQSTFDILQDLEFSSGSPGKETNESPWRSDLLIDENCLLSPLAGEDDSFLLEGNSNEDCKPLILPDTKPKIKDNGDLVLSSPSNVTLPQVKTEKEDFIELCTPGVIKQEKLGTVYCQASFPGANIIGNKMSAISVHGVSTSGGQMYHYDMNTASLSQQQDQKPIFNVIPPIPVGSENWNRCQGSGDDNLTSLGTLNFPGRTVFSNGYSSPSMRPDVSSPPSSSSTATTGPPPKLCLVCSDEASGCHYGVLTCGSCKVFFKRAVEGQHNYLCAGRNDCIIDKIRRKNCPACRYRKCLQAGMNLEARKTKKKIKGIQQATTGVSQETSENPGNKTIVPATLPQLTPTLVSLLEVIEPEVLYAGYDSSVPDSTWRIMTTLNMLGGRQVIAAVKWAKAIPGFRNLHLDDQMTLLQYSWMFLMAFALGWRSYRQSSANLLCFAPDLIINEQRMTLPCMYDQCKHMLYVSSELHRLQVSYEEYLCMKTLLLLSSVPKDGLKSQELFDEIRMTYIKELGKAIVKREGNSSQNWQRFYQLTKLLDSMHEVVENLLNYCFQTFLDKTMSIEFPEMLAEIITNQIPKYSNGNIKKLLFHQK

[5] = biological target: Glucocorticoid receptor (Homo sapiens) (UniProt P04150); test: GR-EFC Redistribution (AID 451; calls by dose curve; further: potency means the concentration at half of the fitted maximal effect); details: CHO-K1 GR-EFC translocation, beta-gal luminescence, 2 h
Outline: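 Translocation of GR-ED fusion to nuclear EA restores b-gal, read by luminescence after 1 h room-temperature detection. Engineered CHO-K1 biosensor cells, 1,000/well, exposed 2 h at 37 C to titrations up to 46 uM final.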

[6] = biological target: Mitogen-activated protein kinase 10 (Mus musculus) (UniProt Q61831); test: JNK3 AlphaScreen Assay (AID 530; active means well fitted curve in either direction with a large enough effect, not every such curve was filed as active;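 further: kinase came from lysate of stimulated human HepG2 cells; signal reports phosphorylation of biotinylated GST-cJun 1-79 at Ser73 with 10 µM ATP; on the % scale 0 is the no-effect control and ±100 the full control effect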)
Outline: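 qHTS titrations with 15 min compound pre-incubation before adding ATP (10 uM final). Read-out: AlphaScreen of Ser73-phosphorylated biotin-GST-cJun using HepG2 lysate JNK3 activated by IL-1β and TNFα.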

[7] = biological target: 3',5'-cyclic-AMP phosphodiesterase 4B (Homo sapiens) (UniProt Q07343); test: qHTS Assay for Inhibitors of PDE-IV (AID 607; active means well fitted activation curve with a large enough effect in the main read-out, with a control signal flat, not every such curve was filed as active; further: % of control where 0% means no effect)
Sequence of 3',5'-cyclic-AMP phosphodiesterase 4B (Homo sapiens) (Q07343 whole entry, looked up): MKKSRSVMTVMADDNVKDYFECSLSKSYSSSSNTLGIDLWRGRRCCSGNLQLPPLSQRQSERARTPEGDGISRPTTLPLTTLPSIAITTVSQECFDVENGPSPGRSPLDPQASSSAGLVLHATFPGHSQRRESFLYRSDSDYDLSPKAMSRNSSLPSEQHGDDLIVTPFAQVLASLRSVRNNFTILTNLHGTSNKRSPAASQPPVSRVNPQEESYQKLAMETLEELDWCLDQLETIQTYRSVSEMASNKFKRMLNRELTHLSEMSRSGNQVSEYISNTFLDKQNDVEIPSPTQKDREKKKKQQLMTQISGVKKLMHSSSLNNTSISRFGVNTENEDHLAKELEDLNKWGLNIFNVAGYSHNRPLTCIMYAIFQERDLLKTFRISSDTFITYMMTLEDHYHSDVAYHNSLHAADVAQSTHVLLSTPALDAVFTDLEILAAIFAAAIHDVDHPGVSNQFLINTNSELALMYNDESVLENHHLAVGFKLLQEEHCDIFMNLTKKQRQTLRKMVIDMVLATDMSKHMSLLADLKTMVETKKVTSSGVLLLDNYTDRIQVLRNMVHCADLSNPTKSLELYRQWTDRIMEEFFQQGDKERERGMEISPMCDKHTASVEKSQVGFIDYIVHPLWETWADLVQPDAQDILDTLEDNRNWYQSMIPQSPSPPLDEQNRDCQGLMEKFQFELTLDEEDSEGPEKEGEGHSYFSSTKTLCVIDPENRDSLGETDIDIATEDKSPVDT
Outline: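 The readout is membrane depolarisation from a cAMP-sensing CNG channel, detected with a potential dye at ex 535/em 590. Cells were HEK293-derived (endogenous PDE-IV) at 1000 cells/well, titrated up to 22.9 uM final.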

[8] = biological target: Guanine nucleotide-binding protein G(i) subunit alpha-1 (Homo sapiens) (UniProt P63096); test: qHTS Assay for Inhibitors of RGS12 GoLoco Motif Activity (Green Fluorophore) (AID 879);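 further: 0% = labeled peptide with Gαi1 and full inhibition = labeled peptide alone without protein; negative values mean loss of peptide binding seen as reduced polarization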
Outline: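 A drop in FITC polarization marked displacement of the FITC-tagged RGS12 GoLoco peptide (10 nM) from Gαi1 (50 nM). Compounds were incubated 10 min at room temperature in Tris pH 7.5 buffer containing 150 mM NaCl, 0.1 mM GDP and 0.05% NP40; unlabeled peptide titration served as control.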

[9] = biological target: Cytochrome P450 2C9 (Homo sapiens) (UniProt P11712); test: qHTS Assay for Inhibitors and Substrates of Cytochrome P450 2C9 (AID 883); further: on the % scale 0 is the no-effect control and ±100 the full control effect; nearly all actives have a fitted effect of over 60% in size
Sequence of Cytochrome P450 2C9 (Homo sapiens) (P11712 whole entry, looked up): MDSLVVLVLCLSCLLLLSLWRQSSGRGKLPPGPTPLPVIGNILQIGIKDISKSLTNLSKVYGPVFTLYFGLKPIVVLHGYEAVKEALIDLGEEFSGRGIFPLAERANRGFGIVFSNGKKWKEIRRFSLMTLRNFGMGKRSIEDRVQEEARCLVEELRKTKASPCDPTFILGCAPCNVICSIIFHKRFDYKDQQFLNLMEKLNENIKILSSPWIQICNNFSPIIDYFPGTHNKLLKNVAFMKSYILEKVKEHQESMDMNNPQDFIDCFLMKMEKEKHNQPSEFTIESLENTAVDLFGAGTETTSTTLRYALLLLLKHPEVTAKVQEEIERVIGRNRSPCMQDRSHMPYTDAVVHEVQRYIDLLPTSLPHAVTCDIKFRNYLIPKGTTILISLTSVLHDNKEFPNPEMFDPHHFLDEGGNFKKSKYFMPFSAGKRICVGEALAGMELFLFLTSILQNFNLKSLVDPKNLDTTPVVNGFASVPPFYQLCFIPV
Outline: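 Inhibition of CYP2C9 is scored as loss of luminescence, with 57uM sulphaphenazole defining 100% inhibition. Substrate Luciferin-H is used at 100uM, equal to its KM; enzyme at 10nM in 25mM KPO4, 60 min at 37C with NADPH regeneration.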

[10] = biological target: Cytochrome P450 3A4 (Homo sapiens) (UniProt P08684); test: qHTS Assay for Activators of Cytochrome P450 3A4 (AID 885); further: nearly all actives have a fitted effect of over 65% in size
Sequence of Cytochrome P450 3A4 (Homo sapiens) (P08684 whole entry, looked up): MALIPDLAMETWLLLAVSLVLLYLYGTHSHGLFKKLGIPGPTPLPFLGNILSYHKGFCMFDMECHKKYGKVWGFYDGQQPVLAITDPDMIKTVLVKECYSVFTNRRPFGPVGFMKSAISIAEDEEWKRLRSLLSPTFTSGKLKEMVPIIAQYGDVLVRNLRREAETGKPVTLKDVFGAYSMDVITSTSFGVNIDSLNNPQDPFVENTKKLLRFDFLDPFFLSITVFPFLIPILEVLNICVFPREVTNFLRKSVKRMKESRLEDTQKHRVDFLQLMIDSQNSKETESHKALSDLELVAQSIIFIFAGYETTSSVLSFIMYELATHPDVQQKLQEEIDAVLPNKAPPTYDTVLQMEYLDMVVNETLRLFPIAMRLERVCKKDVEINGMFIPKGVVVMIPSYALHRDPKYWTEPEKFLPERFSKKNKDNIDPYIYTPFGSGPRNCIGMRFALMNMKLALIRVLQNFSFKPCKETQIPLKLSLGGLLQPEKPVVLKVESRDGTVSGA
Outline: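 Activators are scored by enhanced luminescence from CYP3A4 conversion of luciferin-PPXE (25uM, equal to KM) to luciferin, after 60 min at RT with an NADPH-regenerating system.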

[11] = biological target: Cytochrome P450 2D6 (Homo sapiens) (UniProt P10635); test: qHTS Assay for Inhibitors and Substrates of Cytochrome P450 2D6 (AID 891);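 further: luciferin methyl ether substrate demethylated by CYP2D6 with NADPH regeneration; on the % scale 0 is the no-effect control and ±100 the full control effect; nearly all actives have a fitted effect of over 60% in size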
Sequence of Cytochrome P450 2D6 (Homo sapiens) (P10635 whole entry, looked up): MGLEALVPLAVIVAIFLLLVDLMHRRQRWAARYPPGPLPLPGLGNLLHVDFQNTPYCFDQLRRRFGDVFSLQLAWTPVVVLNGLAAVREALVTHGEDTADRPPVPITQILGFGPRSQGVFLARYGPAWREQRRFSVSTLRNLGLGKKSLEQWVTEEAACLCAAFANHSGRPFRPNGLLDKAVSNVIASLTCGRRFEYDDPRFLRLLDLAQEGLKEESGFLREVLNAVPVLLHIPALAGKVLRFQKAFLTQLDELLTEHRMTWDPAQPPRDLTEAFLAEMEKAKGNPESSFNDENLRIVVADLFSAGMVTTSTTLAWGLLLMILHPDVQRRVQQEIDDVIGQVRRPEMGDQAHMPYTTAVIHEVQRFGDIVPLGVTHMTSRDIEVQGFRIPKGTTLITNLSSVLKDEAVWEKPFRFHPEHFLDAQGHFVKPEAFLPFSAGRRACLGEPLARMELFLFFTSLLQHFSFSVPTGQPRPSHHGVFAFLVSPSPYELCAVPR
Outline: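 Luminescent read-out of luciferin formed by 5 nM human CYP2D6 demethylating 30 uM Luciferin-ME EGE (Km level) over 60 min at room temperature after NADPH regeneration addition. Data normalized to full inhibition by 1.43 uM quinidine.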

[12] = biological target: Cytochrome P450 2C19 (Homo sapiens) (UniProt P33261); test: qHTS Assay for Inhibitors and Substrates of Cytochrome P450 2C19 (AID 899); further: on the % scale 0 is the no-effect control and ±100 the full control effect; nearly all actives have a fitted effect of over 60% in size
Sequence of Cytochrome P450 2C19 (Homo sapiens) (P33261 whole entry, looked up): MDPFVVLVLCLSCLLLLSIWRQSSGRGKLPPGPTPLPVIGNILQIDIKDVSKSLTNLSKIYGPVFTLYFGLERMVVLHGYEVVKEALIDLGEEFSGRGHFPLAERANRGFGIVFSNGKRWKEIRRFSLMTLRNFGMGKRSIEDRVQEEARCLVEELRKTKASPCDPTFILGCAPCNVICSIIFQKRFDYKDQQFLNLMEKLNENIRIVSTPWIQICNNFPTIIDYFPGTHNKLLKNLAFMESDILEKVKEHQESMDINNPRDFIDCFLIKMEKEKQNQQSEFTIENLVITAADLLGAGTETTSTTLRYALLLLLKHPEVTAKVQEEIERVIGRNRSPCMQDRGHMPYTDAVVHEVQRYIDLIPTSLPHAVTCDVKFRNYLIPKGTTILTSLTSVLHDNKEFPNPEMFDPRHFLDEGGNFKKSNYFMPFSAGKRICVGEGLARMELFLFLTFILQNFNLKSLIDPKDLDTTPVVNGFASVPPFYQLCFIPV
Outline: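 5nM enzyme + 10uM Luciferin-H EGE (=KM), 50mM KPO4; cpd pin-transferred, 10 min 37C; NADPH regen, 60 min 37C; stopped w/ luciferin detection reagent, 20 min; luminescence. Normalized to 57uM ketoconazole (AC100).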

[13] = Confirmation and Secondary Assay for Modulators of Hemoglobin Beta Chain Splicing at IVS2 654 locus (AID 910);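 further: HeLa cells stably carrying EGFP split by mutant beta-globin IVS2-654 intron; per-well total GFP intensity by laser scanning cytometry after 2-day treatment; % of control where 0% means no effect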
Outline: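 Readout: per-well total peak green fluorescence (488 nm ex, 500–520 nm em) from objects 5–250 µm, reflecting correct splicing of an EGFP-654 reporter. Compounds were applied for 2 days at 37 °C to overnight-plated HeLa EGFP-654 cells; controls were DMSO and 500 nM IVS2-654 PNA.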

[14] = Confirmation and Secondary Assay for Modulators of Hemoglobin Beta Chain Splicing at IVS2 705 locus (AID 930);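 further: HeLa cells stably expressing the EGFP-705 splicing reporter; % of control where 0% means no effect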
Outline: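 HeLa cells stably carrying EGFP interrupted by mutant beta-globin IVS2-705 intron (CMV-driven) were seeded at 500 cells/well, treated next day with compound for 2 days at 37C; corrected splicing restores EGFP, read as total peak GFP intensity per well.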

[15] = biological target: Muscarinic acetylcholine receptor M1 (Rattus norvegicus) (UniProt P08482); test: qHTS Assay for Antagonists of Acetylcholine Muscarinic M1 Receptor: Kinetic Measurement of Intracellular Calcium Response (AID 943);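 further: Fluo-4 calcium signal as peak divided by basal fluorescence over 4 min; nearly all actives have a fitted effect of over 75% in size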
Sequence of Muscarinic acetylcholine receptor M1 (Rattus norvegicus) (P08482 whole entry, looked up): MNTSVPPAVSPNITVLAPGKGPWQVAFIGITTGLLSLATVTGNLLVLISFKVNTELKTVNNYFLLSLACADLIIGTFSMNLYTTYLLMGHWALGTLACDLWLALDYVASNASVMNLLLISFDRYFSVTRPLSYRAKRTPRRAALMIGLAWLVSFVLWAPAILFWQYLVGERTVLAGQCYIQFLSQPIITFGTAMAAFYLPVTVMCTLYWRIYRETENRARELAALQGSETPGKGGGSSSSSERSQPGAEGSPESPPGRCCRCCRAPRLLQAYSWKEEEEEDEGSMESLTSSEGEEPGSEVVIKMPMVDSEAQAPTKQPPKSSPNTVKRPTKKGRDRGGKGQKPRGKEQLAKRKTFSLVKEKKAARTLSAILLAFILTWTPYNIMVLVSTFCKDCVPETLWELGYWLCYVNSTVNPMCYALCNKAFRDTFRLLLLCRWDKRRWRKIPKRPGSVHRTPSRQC
Outline: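 Antagonism measured as reduction of carbachol-evoked (EC80, 100 nM final) calcium flux in rat M1-CHO cells after 10 min compound exposure. Fluo-4 signal read kinetically; ratio of maximal to basal fluorescence.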

[16] = biological target: Pyruvate kinase (Leishmania mexicana) (UniProt Q27686); test: qHTS Validation Assay for Inhibitors of Leishmania Mexicana Pyruvate Kinase (AID 945);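 further: 0% = DMSO only neutral control wells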
Sequence of Pyruvate kinase (Leishmania mexicana) (Q27686 2-499 E452W): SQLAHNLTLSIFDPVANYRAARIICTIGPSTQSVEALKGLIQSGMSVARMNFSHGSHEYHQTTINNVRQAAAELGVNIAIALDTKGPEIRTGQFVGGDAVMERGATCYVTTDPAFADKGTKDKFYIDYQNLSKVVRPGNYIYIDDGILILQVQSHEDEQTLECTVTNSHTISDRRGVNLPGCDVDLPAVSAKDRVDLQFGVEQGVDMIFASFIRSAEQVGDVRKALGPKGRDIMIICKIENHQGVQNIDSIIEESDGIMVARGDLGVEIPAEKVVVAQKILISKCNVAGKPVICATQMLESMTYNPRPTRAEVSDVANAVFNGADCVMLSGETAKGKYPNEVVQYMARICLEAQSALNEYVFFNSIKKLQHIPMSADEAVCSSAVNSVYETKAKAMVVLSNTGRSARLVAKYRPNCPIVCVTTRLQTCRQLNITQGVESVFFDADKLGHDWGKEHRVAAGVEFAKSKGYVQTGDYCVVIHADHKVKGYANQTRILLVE
Outline: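 LmPYK E451W 0.2 nM; 0.5 mM PEP, 0.1 mM ADP, 7 mM MgCl2, 50 mM KCl, imidazole pH 7.2, 0.01% Tween 20, 0.05% BSA; 1 h RT; PKLight luminescence; DMSO-normalized.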

[17] = biological target: Pyruvate kinase PKM (Homo sapiens) (UniProt P14618); test: qHTS Assay for Activators of Human Muscle Pyruvate Kinase (AID 954; active means well fitted curve in the direction sought with a large enough effect, not every such curve was filed as active;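 further: 0% = uninhibited enzyme and -100% = no enzyme or full thiadiazolimine inhibition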)
Outline: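 PKM2, human, >95% pure, 0.1 nM; PEP 0.5 mM (Km), ADP 0.1 mM; 50 mM imidazole pH 7.2, 50 mM KCl, 0.01% Tween 20, 0.05% BSA; 1 h RT; luciferase luminescence readout.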

[18] = biological target: Alpha-galactosidase A (Homo sapiens) (UniProt P06280); test: Counterscreen for Glucocerebrosidase Inhibitors: qHTS Assay for Human alpha-Galactosidase at pH 4.5 (AID 992); further: 0% is about no effect
Sequence of Alpha-galactosidase A (Homo sapiens) (P06280 whole entry, looked up): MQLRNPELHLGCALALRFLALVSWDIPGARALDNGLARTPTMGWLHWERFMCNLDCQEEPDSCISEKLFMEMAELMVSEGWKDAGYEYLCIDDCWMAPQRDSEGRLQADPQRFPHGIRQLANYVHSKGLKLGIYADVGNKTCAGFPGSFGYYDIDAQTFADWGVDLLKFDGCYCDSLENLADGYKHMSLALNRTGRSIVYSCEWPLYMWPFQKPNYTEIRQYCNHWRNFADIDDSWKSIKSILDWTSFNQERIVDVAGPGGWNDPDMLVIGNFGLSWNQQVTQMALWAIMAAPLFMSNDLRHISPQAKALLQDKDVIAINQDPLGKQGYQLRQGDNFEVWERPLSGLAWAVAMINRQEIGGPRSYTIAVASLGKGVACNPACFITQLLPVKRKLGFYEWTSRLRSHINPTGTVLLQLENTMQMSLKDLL
Outline: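 Fluorogenic 4-MU alpha-D-galactoside (80 uM) hydrolysis, 2 nM enzyme, pH 4.5 citrate buffer + 0.005% Tween-20; 20 min RT; NaOH/glycine pH 10 stop; Ex365/Em440. Compounds titrated 0.7 nM–77 uM; Hill-equation AC50.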

[19] = biological target: alpha-glucosidase (Oryza sativa, rice) (UniProt Q653V4); test: Counterscreen for Glucocerebrosidase Inhibitors: qHTS Assay for Rice alpha-Glucosidase at pH 5.0 (AID 997);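 further: 0% = full activity with enzyme and -100% = basal without enzyme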
Outline: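 Endpoint fluorogenic assay at pH 5.0: compounds (0.7 nM to 77 uM) titrated against 4 nM rice enzyme and 400 uM 4-MU-alpha-glucoside for 20 min at room temperature; NaOH/glycine stop, read ex 365/em 440 nm, Hill-fitted AC50.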

[20] = biological target: DNA dC->dU-editing enzyme APOBEC-3G (Homo sapiens) (UniProt Q9HC16); test: qHTS for inhibitors of Vif-A3G interactions: Validation (AID 588379); further: 0% is about no effect
Outline: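 Yellow fluorescence (Ex 488, Em 500-530) of Vif-coexpressing HeLa A3G-eYFP cells, scanned by Acumen cytometer, reports blocked A3G degradation. Cells plated at 700/well overnight at 37 deg C before compound addition, then a further overnight compound incubation at 37 deg C.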

[21] = system: Zika virus NS2B-NS3 protease; test: Primary screen GU AMC qHTS for Zika virus inhibitors (AID 1347154);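 further: 0% = no-inhibitor control and -100% = no-enzyme control; nearly all actives have a fitted effect of over 70% in size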
Outline: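 Fluorogenic AMC-substrate cleavage by noncovalent NS2B-NS3 protease complex (25 nM, pH 8.0 Tris buffer with Tween 20) followed for 15 minutes at room temperature (~20% conversion). Percent inhibition from ex340/em450 signal change, fitted by 4-parameter Hill equation.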

[22] = Primary qHTS for small molecule stabilizers of the endoplasmic reticulum resident proteome: Secreted ER Calcium Modulated Protein (SERCaMP) assay (AID 1508630); further: on the % scale 0 is the no-effect control and ±100 the full control effect
Outline: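 The SH-SY5Y reporter protocol was run at 3 concentrations up to 38.3 uM (primary) or 11 concentrations (follow-up): 16 h compound, 100 nM thapsigargin for 4 h, then extracellular luciferase luminescence.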

N[C@H](Cc1ccc(Cl)cc1)C(=O)O
active: Potency [2] 31.6 µM
inactive: activity change, negative = inhibition [1] 25.5% | activity, negative = inhibition [3] -4.9% | Potency [4] > 46 µM | Potency [5] > 46 µM | Potency [6] | Potency [7] | outcome [8] | Potency [9] | Potency [10] | Potency [11] | Potency [12] | outcome [13] | outcome [14] | Potency [15] | Potency [16] | outcome [17] | outcome [18] | outcome [19] | Potency [20] | Potency [21] | Potency [22]
